Measurements from PubChem BioAssay (NCI).
Compounds without any hit were thinned out: in the full panel of roughly 83,000, 20% have a hit.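 For each line, cells grew in 96-well plates with the test compound present at a single concentration for 48 hours.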 A number with no mark means an inactive call. Activity calls are given as the source filed them.

Tested on: UACC-62 melanoma
Assay: NCI-60 one-dose screen, 48 h (100 = growth as untreated, 0 = no growth, -100 = all killed)
Settings: 10 µM unless noted
Method: Growth inhibition of the UACC-62 human tumor cell line is measured as a screen for anti-cancer activity. Cells are grown in 96 well plates and exposed to the test compound for 48 hours. Compounds are tested at a single concentration, which is 10^-5 M for most compounds. The reported endpoint is percent growth (GI% or GIPRCNT), where numbers from 0 - 100% represent growth inhibition, and numbers from -100% - 0 represent cell death. For example, a value of 40 represents 60% growth inhibition. A value of 0 means no net growth occurred over the course of the experiment. A value of -40 indicates 40% of cells at the beginning of the experiment died by the end of the experiment. A value of -100 means all cells are dead at the end of the experiment.
NCI-60 Human Tumor Cell Lines Screen was performed using the standard one-dose NCI protocol, which is described in more detail at https://dtp.cancer.gov/discovery_development/nci-60/default.htm.
Compounds with GIPRCNT values below 10 were considered active. Activity score was based on GIPRCNT using the following formula: […]
Score is 0 for GIPRCNT values of 100 or above, 50 for GIPRCNT values of 0, and 100 for GIPRCNT values of -100.

SMILES	growth
C/C(=N\NC(=O)CSc1nc2ccccc2c(=O)n1CCc1ccc(S(N)(=O)=O)cc1)c1ccccn1	19.5%
N#CC1=C(N)Oc2c(ccc3ccccc23)C1c1ccccc1Cl (stereo not given)	26.6%
CN(C)c1ccc(C2C(C#N)=C(/N=C/c3ccccc3)Oc3c2ccc2ccccc32)cc1 (stereo not given)	49.2%
CCCCN1C=CCN(CCCC)C1	24.5%
N#CC1C(C#N)C2c3ccccc3C=CN2C1C(=O)c1ccc(Br)cc1 (stereo not given)	98.4%
O=C(O)c1ccc(NCc2cn(-c3ccc(C(F)(F)F)cc3)nc2-c2ccc(C(=O)O)cc2)cc1	101%
CCN(CC)c1ccc(/C=N/NC(=O)CSc2nc3ccccc3c(=O)n2CCc2ccc(S(N)(=O)=O)cc2)c(O)c1	15.5%
CCOC(=O)c1nc2c3ccccc3ccn2c1C(=O)OCC	87.5%
c1ccc(-c2cn3c(ccc4ccccc43)n2)cc1	43.5%
CCCOc1ccc(/C=N/Nc2cc(C)nc3ccc(Br)cc23)cc1	96.1%
COc1ccc(C(=O)c2cc(C)c(OC)c(C)c2)c(OC)c1NC(C)=O	31.6%
C[C@H]1[C@H](C)CC[C@]2(C(=O)NCC#CCN3CCN(C)CC3)CC[C@]3(C)C(=CC[C@@H]4[C@@]5(C)Cc6c([nH]c7ccccc67)C(C)(C)[C@@H]5CC[C@]43C)[C@H]12	101%
Fc1ccc(-c2cn3c(nc4ccccc43)c(-c3ccccc3)n2)cc1	78.9%
O=C(c1nc2ccccc2[nH]1)C1C(c2ccc(Br)cc2)C2CC3CCCC[C@H]3N2[C@@]12C(=O)Nc1cc(Cl)ccc12 (stereo not given in full)	58%
C/C(=N\NC(=O)CSc1nc2ccccc2c(=O)n1Cc1ccc(S(N)(=O)=O)cc1)c1ccc(F)cc1	102%
O=C(CCN1CCCC1)Nc1ccc2c(NCCCc3ccccc3)c3ccccc3nc2c1	43.5%
CCCCNC(=O)Oc1ccc(/C(=C(\C)c2ccccc2)c2ccc(OCCN3CCCCC3)cc2)cc1	41.8%
CCOC(=O)c1cc(C#N)n2ccc3ccccc3c12	91.5%
COc1ccc(-c2nc([C@@H](C)Sc3nc(N)cc(N)n3)c(C)s2)cc1OCCN1CCOCC1	84.3%
C=C(C)[C@@H]1CC[C@]2(C(=O)N3CCN(C)CC3)CC[C@]3(C)[C@H](CC[C@@H]4[C@@]5(C)CC[C@H](O)C(C)(C)[C@@H]5CC[C@]43C)[C@@H]12	-82.9% (active)

SMILES	growth
CCOC(=O)c1cc(C(=O)c2ccc(Br)cc2)n2ccc(/C=C/c3cc[n+](CC(=O)c4ccc(OC)cc4)cc3)cc12	92.7%
O=[N+]([O-])CC(c1ccccc1)c1c[nH]c2ccccc12 (stereo not given)	35%
CCCNC(=O)Oc1ccc(/C(=C(\C)c2ccccc2)c2ccc(OCCCN(C)C)cc2)cc1	54.2%
CC(=O)Oc1ccc(/C=N/NC(N)=S)nc1	59.3%
Cc1ccc(/C=C(/C#N)n2nnc3cccc(F)c32)cc1	13.2%
N#C/C(=C\c1ccc(Cl)cc1)n1nnc2cc(F)c(F)cc21	21%
Cn1ccnc1C(=O)/C=C/c1ccc(CC(=O)Nc2ccc(Cl)cc2)cc1	35%
Cc1ccccc1NS(=O)(=O)c1cccc(C(=O)Nc2ccc(Br)cc2)c1	25.9% [25 µM]
CN1CCN(C(=O)[C@]23CCC(C)(C)C[C@H]2C2=CC[C@@H]4[C@@]5(C)C/C(=C/c6ccncc6)C(=O)C(C)(C)[C@@H]5CC[C@@]4(C)[C@]2(C)CC3)CC1	61%
CCOC(=O)Oc1c(OC)cc(C(=O)c2ccc(OC)c(O)c2OC)cc1OC	34.3%
CCNc1nc2ccc(Nc3ccnc4cc(Cl)ccc34)cc2[nH]1	92.5%
N#Cc1c(NCc2ccccc2I)sc2c1CCCCC2	69.5%
CCN(Cc1ccccc1)c1ccc(C=O)cc1	85.2%
O=C(/C=C/c1ccc(Cl)cc1)c1ccc(NC(=O)N2CCN(c3cc4c(cc3F)c(=O)c(C(=O)O)cn4C3CC3)CC2)cc1	76.1%
O=[N+]([O-])CC(c1ccccc1F)c1c[nH]c2ccccc12 (stereo not given)	53.4%
NNC(=O)c1ccc(-n2nc(-c3ccccc3)c3ccccc32)cc1	80.7%
COC(=O)C1=C(C(=O)ON)[C@@H]2C=C[C@@]1([C@@H](Cc1ccccc1)Nc1ccccc1)O2	90%
CN(CCN(C)c1ccc(C(=N)N)cc1)c1ccc(C(=N)N)cc1	78.7%
Oc1cccc(CCc2ccc(Oc3cc(CCc4cccc(O)c4)cc(O)c3O)cc2)c1	73.3%
Cc1c(C(=O)NCCC(=O)NO)sc2ncnc(Nc3ccc(F)c(Cl)c3)c12	102%
